# SW480 rerep: inducers of DNA re-replication in SW480 colon cancer cells | Potency, µM (titrated, usually from 46.1 µM), inactives show at the top dose re-replication activation, most hits filed as activators | 340,000 tested, 1.8% active | SW480 DNA re-replication, Hoechst DNA content imaging, 48 h; note: potency is the fitted concentration of half-maximal effect; % of control where 0% means no effect; nearly all actives have a fitted effect of over 55% in size
#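 Per well, 250 cells were exposed to pinned compound for 48 hr. Nuclear DNA was visualised with Hoechst (40 min, 37 C) and total object intensity recorded by fluorescence scanning.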
# MCF10A rereplic: inducers of DNA re-replication in MCF 10A breast cells; 350,000 tested, 2.9% active; Potency, µM (series often up to 46.1 µM), for inactives: at the top dose activity, positive = re-replication, hits mostly activators; AID 624296; MCF 10A DNA re-replication, Hoechst nuclear intensity, 48 h; note: potency is the fitted concentration of half-maximal effect; % of control where 0% means no effect; nearly all actives have a fitted effect of over 50% in size
# IL-1B inflam inh: inflammasome signaling inhibition, IL-1 beta readout | THP-1 LPS/ATP IL-1B secretion, AlphaLISA, 16 h; hits give low values | activity change, % at 57.5 µM | 360,000 tested, 4.7% active | AID 743279; in the data active = activity change below about -50%; inconclusive = mostly about -30% to -49%; note: % is set by controls: 0 for no effect and ±100 for the full control effect
#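 Secreted IL-1B measured by AlphaLISA bead assay after 16 h compound exposure of THP-1 cells; compounds (final up to 57.5 uM) added 1 h before LPS (250 ng/mL) and ATP (1.25 mM) stimulation; lower signal means less secretion.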
# KB-V1 MDR tox: kills drug-selected multidrug resistant KB-V1 cells | KB-V1 MDR cells viability, CellTiter-Glo, 72 h | Potency, µM (highest dose often 46.1 µM), usual class: cytotoxic | 400,000 tested, 3.4% active | AID 1347076; note: potency is the fitted concentration of half-maximal effect; % is set by controls: 0 for no effect and ±100 for the full control effect; nearly all actives have a fitted effect of over 60% in size
#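 In this primary screen, KB-V1 cells overexpressing P-gp are incubated with library compounds (lowest to highest concentration) for 72 h at 37 degrees C before a luminescent ATP viability read.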
# KB-3-1 cytotox: KB-3-1 parental cell cytotoxicity; KB-3-1 viability, CellTiter-Glo ATP luminescence, 72 h; Potency, µM (top dose mostly 46.1 µM), hits mostly cytotoxic; 400,000 tested, 1.4% active; note: potency is the fitted concentration of half-maximal effect; % is set by controls: 0 for no effect and ±100 for the full control effect; nearly all actives have a fitted effect of over 60% in size
#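 Screening of KB-3-1 cells (DMEM, 10% FBS, phenol-red free) ran from lowest to highest compound concentration; after 72 h at 37 °C viability was read luminescently and curves fitted.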
# * = called active by the depositor; i = inactive; ? = inconclusive; / = no result given; ! = not active in a repeat. The list is not random: actives were taken first. Their share in the collection is about 9.9%. Unless noted, calls come from the whole dose curve; as a rule, active = well fitted curve in the direction sought with a large enough effect; inconclusive = small, poorly fitted or top-dose-only effect, or another doubt; inactive = no such curve, though single readings can be large; an effect the other way counts as inactive or inconclusive.
SMILES,SW480 rerep,MCF10A rereplic,IL-1B inflam inh,KB-V1 MDR tox,KB-3-1 cytotox
COc1cc(OC)c(OC)cc1/C=C/c1cc(C(F)(F)F)[nH]c(=O)n1,18µM*,23µM*,-7,i,?
CS(=O)(=O)c1ccc(C(=O)OCC(=O)NC(=O)NC2CCCCC2)cc1[N+](=O)[O-],/,/,/,i,?
Cc1ccccc1OCCCn1c(-c2ccc(Cl)cc2)nc2ccccc2c1=O,/,/,/,i,i
CN(C)c1ccc(-n2cccc2/C=C/[N+](=O)[O-])cc1,14%,?,-101*,?,?
O=c1c2ccccc2nc(-c2ccco2)n1CCCn1ccnc1,-3%,-8%,16,8.2µM*,i
O=C(Cc1ccc(S(=O)(=O)N2CCOCC2)s1)NCCOc1ccccc1,-1%,1%,3,i,i
Cc1ccc(S(=O)(=O)Cc2cc(F)c([N+](=O)[O-])cc2[N+](=O)[O-])cc1,?,?,-92*,?,?
Cc1ccc(/C=N/Nc2nncc(-c3ccccc3)n2)o1,?,-34%,-9,i,i
CC(C)(C)Cc1c(-c2cccc(Br)c2)nc2ccc(Cl)cn12,/,/,0,i,i
COc1ccc2cc3c(N)c(C(=O)N4CCCC4)sc3nc2c1,-11%,16%,-69*,?,i
Cc1cc(C)cc(C(=O)N2CC(=O)Nc3ccccc32)c1,0.73µM*,?,21,3.3µM*,?
COc1ccccc1N=c1oc2cc(O)ccc2cc1C(N)=O,11µM*,18µM*,?,?,?
O=S1(=O)C=C(SCCN2CCCCC2)c2ccccc21,-1%,?,?,i,i
COc1ccc(CCC2(C)NC(=O)N(C(C)C(=O)N3c4ccccc4CC3C)C2=O)cc1 (centres undefined),-6%,18%,16,i,i
CS(=O)(=O)c1ccc(C(=O)OCc2nnc(-c3ccc(Cl)cc3)o2)cc1[N+](=O)[O-],?,3.7µM*,-77*,i,i
CC(C)(C)c1ccc(OCC(=O)Nc2ccc(C(=O)OC3CCCCC3)cc2)cc1,/,/,/,i,i
CC(C)CC(=O)NC(NC(=S)Nc1sc2c(c1C#N)CCCC2)C(Cl)(Cl)Cl (centres undefined),2%,16µM*,24,i,?
COc1ccc(CNCc2ccc3c(c2)n(C)c(=O)n3C)cc1,/,/,/,i,i
NS(=O)(=O)c1ccc(CNS(=O)(=O)c2cc(Cl)ccc2Cl)cc1,?,-31%,31,i,i
CC(=NNC(=S)N1CC2CCC(CC2)C1)c1ccccn1,/,/,41,?,?
CCC(C)(C)NC(=O)c1ccc2c(c1)N(CC(=O)N1CCCC1)C(=O)C(C)(C)O2,?,-2%,0,i,i
O=C(Nc1c(-c2ccc(Cl)cc2)[nH][nH]c1=O)c1ccccc1Cl,/,/,30,i,i
Cn1c2ccccc2c(=O)c2c(=O)n(Cc3ccco3)c(-c3ccc(F)cc3)nc21,?,-15%,-7,i,i
CC1CCN(Cc2nnnn2CCCC(=O)NCCc2cnn(C)c2)CC1,2%,1%,5,i,i
Cc1oc(-c2ccccc2Cl)nc1CSCC(=O)NC1CC1,-1%,?,-1,13µM*,i
SMILES,SW480 rerep,MCF10A rereplic,IL-1B inflam inh,KB-V1 MDR tox,KB-3-1 cytotox
CCN(CC)c1ccc2c(O)cc(=O)oc2c1,6%,9%,14,i,i
COc1ccc([C@@H]2[C@@H]3C(=O)N(C(C)(C)C)C(=O)[C@@H]3[C@]3(C)C(=O)N(c4cccc(Br)c4)C(=O)N23)cc1,20%,4%,0,i,i
Cc1ccc(SCCN2CCN(C)CC2)cc1,-3%,23%,-9,i,i
CC(C)Oc1ccc(F)cc1-c1cc(C(=O)Nc2ccc(C(C)(C)C)cc2)[nH]n1,/,/,15,i,i
COc1ccc(C(=O)CSc2nnc(-c3cc4ccccc4cc3O)n2Cc2ccco2)cc1,13%,16%,-67*,7.3µM*!,?
CC(C)NC1=C(Cl)C(=O)c2ccccc2C1=O,13µM*,?,-3,i,?
CC(=O)c1cccc(NC(=O)N2CCC(CN3CCCCC3)CC2)c1,/,/,/,i,i
C=C1CC2(OC1=O)c1ccccc1CCc1ccccc12,4.1µM*,2.9µM*,-102*,i,?
COc1ccc(OCC(=O)Nc2cc(-c3nc4ccccc4o3)ccc2Cl)cc1,/,/,/,?,i
Cc1ccc(CNC(=O)COc2ccc(C(=O)c3ccc(F)cc3)cc2)cc1,?,16µM*,?,?,?
Cc1cc(C=CC#N)cc(C)c1Nc1nc(Nc2ccc3c(c2)OCO3)c2[nH]cnc2n1,/,/,/,?,18µM*
Cc1nc2ccc(S(=O)(=O)N(CC(=O)Nc3cccc(C)c3C)Cc3ccccc3)cc2s1,/,/,/,i,i
Cc1ccc(C2=Nc3ccccc3N=C(c3ccc(F)cc3)C2)c(O)c1,/,/,/,i,i
CC1CCN(C(=O)c2ccc(NC(=O)c3ccccc3)cc2)CC1,2%,3%,-6,i,i
O=S(=O)(c1ccc2c(c1)CCC2)N1CCN(c2nc(-c3ccccc3)nc3ccccc23)CC1,/,/,/,i,i
COc1cc2c(cc1OC)CN(C(=O)/C=C/c1ccccc1[N+](=O)[O-])CC2,16µM*,13µM*,-5,i,?
c1ccc2nc3c(nc2c1)c1ccccc1n3CCN1CCOCC1,?,18µM*,-63*,?,i
COc1ccc(NS(=O)(=O)c2cccc3nonc23)c(OC)c1,0.52µM*,-6%,-3,?,i
Cc1ccc(OCC(=O)c2ccc(Cl)s2)c([N+](=O)[O-])n1,?,?,-73*,i,i
CCCCCCSc1ccc(-c2nc3ccc(C)cn3c2NCc2ccccc2)cc1OC,?,84%,-53*!,?,?
Cc1ccc(C(C)C)c(OCc2ccc(-c3nnco3)cc2)c1,9%,23µM*,-25,i,i
O=C1C(Cl)=C(Nc2ccccc2)C(=O)c2ccccc21,?,4.1µM*,-107*,?,?
O=C(Nc1cccc(-n2cnnn2)c1)c1ccc(OC(F)(F)F)cc1,0%,0%,-11,i,i
O=C(CSC1=NCCS1)N1N=C(c2cccs2)CC1c1ccc(F)cc1 (centres undefined),/,/,-66*,?,i
O=C(/C=C/c1ccc2c(c1)OCO2)c1ccc(F)cc1,?,?,-74*,i,i

# Bioassay records: PubChem, National Center for Advancing Translational Sciences (NCATS)
